Key:
Assay in all cases: PBM binding z-score (relative to random genomic background probes); higher = stronger binding; sequences stand for … in GC…GCGATTGACAGCGTAGAATGAAGG
[1] = test system: PPARg:RXRa DBDmut IVT, anti-RXR (DBD mutation: RXRa K156A/R161A, NR concentration 270 nM, RXRa partner concentration 90 nM)
In short: (§1)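 For binding z-scores, the reference was random background probes on custom Agilent 4×180K protein-binding microarrays. These arrays were incubated 1 h with ligand-free nuclear receptor dimers in PBS pH 7.4, 2% milk, 0.02% Triton X-100, 1 mM DTT, 0.2 mg/mL BSA and 0.4 mg/ml salmon testes DNA. Fluorescence was scanned after antibody detection of each partner (one per run) and regression-normalized.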

[2] = test system: PPARg:RXRa IVT, anti-PPARg (NR concentration 270 nM, RXRa partner concentration 90 nM)
In short: as §1

[3] = test system: PPARg DBDmut:RXRa IVT, anti-PPARg (DBD mutation: PPARg1 K132A/R137A, NR concentration 270 nM, RXRa partner concentration 90 nM)
In short: as §1

[4] = test system: PPARg DBDmut IVT, anti-PPARg (DBD mutation: PPARg1 K132A/R137A, NR concentration 270 nM)
In short: as §1

[5] = test system: PPARg homodimer (NR concentration 180 nM)
In short: as §1

[6] = test system: PXR:RXRa (NR concentration 270 nM, RXRa partner concentration 90 nM)
In short: as §1

[7] = test system: PXR homodimer (NR concentration 270 nM)
In short: as §1

[8] = test system: RARa:RXR (NR concentration 270 nM, RXRa partner concentration 90 nM)
In short: as §1

[9] = test system: RARa homodimer (NR concentration 270 nM)
In short: as §1

[10] = test system: RARb:RXRa (NR concentration 270 nM, RXRa partner concentration 90 nM)
In short: as §1

[11] = test system: RARb homodimer (NR concentration 270 nM)
In short: as §1

[12] = test system: RARg:RXRa (NR concentration 270 nM, RXRa partner concentration 90 nM)
In short: as §1

[13] = test system: RARg homodimer (NR concentration 270 nM)
In short: as §1

[14] = test system: RXRa DBDmut IVT, anti-RXR (DBD mutation: RXRa K156A/R161A, NR concentration 90 nM)
In short: as §1

[15] = test system: RXRa homodimer (NR concentration 180 nM)
In short: as §1

[16] = test system: THRa:RXRa (NR concentration 90 nM, RXRa partner concentration 90 nM)
In short: as §1

[17] = test system: THRa homodimer (NR concentration 90 nM)
In short: as §1

[18] = test system: VDR homodimer (NR concentration 270 nM)
In short: as §1

| Sequence | PBM binding z-score [1] | PBM binding z-score [2] | PBM binding z-score [3] | PBM binding z-score [4] | PBM binding z-score [5] | PBM binding z-score [6] | PBM binding z-score [7] | PBM binding z-score [8] | PBM binding z-score [9] | PBM binding z-score [10] | PBM binding z-score [11] | PBM binding z-score [12] | PBM binding z-score [13] | PBM binding z-score [14] | PBM binding z-score [15] | PBM binding z-score [16] | PBM binding z-score [17] | PBM binding z-score [18] |
| --- | --- | --- | --- | --- | --- | --- | --- | --- | --- | --- | --- | --- | --- | --- | --- | --- | --- | --- |
| TCATATAGGTAAATAGGTGAAAGTCCGTAAGTTA | 5.74 | 6.26 | 1.25 | 1.38 | 1.18 | 1.13 | 0.363 | 1.44 | 1.54 | 0.905 | 1.17 | 1.26 | 0.407 | 1.39 | 1.62 | 0.865 | 0.0399 | 0.337 |
| ACTAGCAGGCCAAGTTTTGGTCACTCAAACAAAG | 0.635 | 0.635 | -0.425 | -0.348 | -0.321 | -0.259 | -0.809 | 0.113 | -0.612 | 0.742 | 0.74 | 0.448 | 0.546 | -0.286 | -0.0235 | 0.0291 | -0.326 | -0.447 |
| CAGCCTAGGTCATGGCCAGTATAGGAGGAACGTT | 2.64 | 2.68 | -0.045 | -0.826 | 1.72 | 1.53 | -0.702 | 2.45 | 0.132 | 3.99 | 3.01 | 4.38 | 4.94 | 1.17 | 3.32 | 2.93 | 0.965 | 0.197 |
| TCAGATAGGTAAACAGGTGAAAGTCCGTAAGTTA | 2.93 | 2.15 | 0.778 | 0.465 | 0.969 | 0.684 | 0.401 | 1.05 | 1.15 | 0.891 | 0.841 | 0.678 | 0.219 | 1.48 | 1.01 | 0.664 | 0.307 | 0.407 |
| TCATATAGGTAAACAGATGAAAGTCCGTAAGTTA | 3.98 | 2.76 | 1.5 | 0.808 | 0.603 | 0.869 | 0.583 | 0.622 | 1.28 | 0.483 | 0.099 | 0.636 | 0.431 | 1.38 | 0.703 | 0.419 | -0.0722 | 0.455 |
| TTACCAAGGTGAAGGTCGATGATCCCTCTGTAGA | 1.53 | 3.14 | -0.416 | -0.0425 | 0.524 | 0.883 | 0.0636 | 1.36 | 0.0108 | 2.11 | 1.64 | 1.22 | 1.39 | -0.217 | 1.4 | 2.05 | 0.572 | 0.0587 |
| ATCGGAAGGTCGAAGGTGAGTATACCCACCCGAA | -0.338 | 1.53 | 0.343 | -0.28 | 1.26 | 1.65 | 0.401 | 2.34 | -0.118 | 2.55 | 1.44 | 2.82 | 2.27 | 0.152 | 3.19 | 1.4 | -0.0912 | 0.449 |
| GGAAAGAGGGCATTCGAGTTGATAGCATGGCGAT | 2.82 | 1.52 | 0.272 | 0.297 | 0.828 | 4.41 | 1.31 | 1.75 | 0.298 | 2.24 | 1.42 | 1.81 | 1.82 | 2.67 | 1.32 | 3.61 | -0.358 | 2.71 |
| TAGCCTAGGTCATTGGGCCAGTATGGTACGCATC | 2.56 | 3.68 | 0.116 | 0.266 | 1.26 | 1.38 | -0.75 | 2.07 | -0.00791 | 3.44 | 2.8 | 3.75 | 3.81 | 1.46 | 2.73 | 2.81 | 0.583 | 0.715 |
| CGAACTAGGTTATCCAGGACAGTGAATACATTGA | 6.42 | 5.96 | 0.89 | 0.666 | 0.877 | 0.173 | 0.527 | 0.654 | 0.298 | 0.828 | 0.559 | 0.544 | 1.04 | 0.958 | 0.343 | 2.45 | 1.19 | 0.455 |
| CGAACTAGGTCATCCAGGACAGTGACTACATTGA | 8.16 | 8.47 | 4 | 0.771 | 3.18 | 1.88 | 1.13 | 2.32 | 0.438 | 3.95 | 3.11 | 4.13 | 4.54 | 2.28 | 2.93 | 3.77 | 2.2 | 1.69 |
| TTACCAAGGTGAAAGGTCGTTGGTGCACGCCTTG | 3.18 | 5.34 | 0.205 | 0.977 | 2.46 | 4.31 | 0.449 | 6.09 | -0.639 | 3.31 | 2.87 | 4.49 | 1.81 | 0.82 | 6.07 | 3.48 | 0.937 | 1.86 |
| TCTCGGAGGACAAGAAAGGTCAGAGCTCGACATC | 1.37 | 0.954 | -0.439 | -0.79 | 2.62 | 3.55 | 0.191 | 4.02 | 0.689 | 4 | 4.61 | 4.01 | 4.75 | 0.958 | 3.39 | 3.24 | 0.472 | 0.546 |
| CAGCCTAGGTCAGGGACAGTATAGGAGGAACGTT | 1.29 | 1.68 | -0.599 | -0.73 | 0.801 | 0.546 | -0.219 | 1.22 | 0.00135 | 3.4 | 2.6 | 3.02 | 3.8 | 0.364 | 1.77 | 2.37 | 0.952 | 0.0373 |
| CCTTACGGGTCACTGACAGATTATAGCATTTGGA | 3.42 | 3.85 | 0.84 | 0.266 | 2.31 | 3.04 | 0.241 | 4.3 | 1.11 | 3.93 | 3.01 | 4.96 | 4.43 | 2.1 | 4.89 | 2.38 | 0.495 | 0.842 |

Reference: the supplement of paper PMC6555819
